# Source: PubChem BioAssay
# Rows were chosen to be rich in hits. Some 2.9% of all compounds tested hit in one or more screens of this group.
# FadD28 FP inh – inhibitors of Mycobacterium tuberculosis FadD28 bisubstrate binding. FadD28 bisubstrate probe binding, fluorescence polarization. inhibition, % at 12.5 µM. hit rate 0.22% among 360,000; in the data active means inhibition above about 8.5%, passing the limit was not always enough
# Mtb BioA inh – blocks M. tuberculosis BioA enzyme activity; purified M. tuberculosis BioA enzyme, plate reader; hit rate 0.096% among 360,000; AID 602481; inhibition, % at 9.99 µM; in the data active means inhibition above about 40%
# Mtb hypoxia inh – inhibitors of hypoxia-regulated fluorescent reporter in Mycobacterium tuberculosis. M. tuberculosis hypoxia-regulated fluorescent reporter, fluorescence. fluorescence inhibition, % (test concentration not listed). hit rate 0.1% among 300,000; in the data active means fluorescence inhibition mostly above about 23%, no sharp cut-off; inactive means mostly below about 17%
# GDH-TPI inh – inhibits GDH-TPI coupling enzymes, artifact for Mtb FBA screen; GDH-TPI coupled enzyme counterscreen, NADH absorbance; inhibition, % at 4.8 µM; hit rate 1.2% among 360,000; AID 588335; in the data active means inhibition above about 30%;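 further: 0% = DMSO wells and 100% = wells lacking the enzyme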
# FBA Mtb inh – inhibits M. tuberculosis FBA enzyme. P9WQA3. purified M. tuberculosis FBA, fluorescence read-out. inhibition, % at 1 µM. hit rate 2.3% among 360,000. AID 588726; in the data active means inhibition above about 27%;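 further: 0% = vehicle and 100% = reference inhibitor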
# Target sequence (P9WQA3 whole entry, looked up): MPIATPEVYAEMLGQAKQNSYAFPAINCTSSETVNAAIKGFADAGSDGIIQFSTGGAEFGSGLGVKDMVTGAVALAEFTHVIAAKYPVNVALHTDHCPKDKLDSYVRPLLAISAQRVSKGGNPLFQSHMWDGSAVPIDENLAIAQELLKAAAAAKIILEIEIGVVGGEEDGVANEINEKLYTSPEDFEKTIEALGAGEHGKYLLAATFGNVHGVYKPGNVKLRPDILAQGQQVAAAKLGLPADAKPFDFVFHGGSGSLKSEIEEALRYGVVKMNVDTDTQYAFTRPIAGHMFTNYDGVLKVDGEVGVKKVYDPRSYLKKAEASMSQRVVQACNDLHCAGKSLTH
# The depositor's hits bear a star; · = not tested or not shown; + = active, no number.
SMILES,FadD28 FP inh,Mtb BioA inh,Mtb hypoxia inh,GDH-TPI inh,FBA Mtb inh
COc1ccc(Cn2c(O)c(/C=N/NC(=O)c3ccccc3O)c(=O)[nH]c2=O)cc1,17*,·,-10,27,10
CNC[C@H]1Oc2c(NS(C)(=O)=O)cccc2C(=O)N([C@@H](C)CO)C[C@@H]1C,·,-2,·,·,·
O=C(O)CCCNC(=O)/C(=C\C=C\c1ccccc1)NC(=O)c1ccccc1Cl,-3,·,-8,20,-1
COc1ccc(OC)c(/C=N/NC(=O)c2cc3c(OC)c(OC)ccc3[nH]2)c1,-2,·,·,35*,1
C[C@@H]1CN([C@@H](C)CO)C(=O)c2cccc(NS(=O)(=O)c3cn(C)cn3)c2O[C@@H]1CN(C)S(=O)(=O)c1ccc(F)cc1,·,-3,·,·,·
O=C(C[C@@H]1CC[C@H]2[C@@H](COC[C@@H](O)CN2Cc2cccc(F)c2)O1)NCc1ccncc1,·,0,·,·,·
Cc1cc(=O)oc2cc(O[C@@H]3O[C@H](CO)[C@H](O)[C@H](O)[C@H]3O)ccc12,1,-2,7,6,7
CC(C)OC(=O)C(C)Nc1n[nH]c(=S)[nH]c1=O (stereo not given),1,·,9,9,6
COc1cc(/C=N/NC(=O)c2cnccn2)cc(OC)c1OC,-1,13,·,32*,-1
Brc1ccc(-c2cn3ccccc3n2)s1,-3,·,·,4,3
O=C(C1CCN(S(=O)(=O)N2CCOCC2)CC1)N1CCN(c2ccc(F)cc2)CC1,-4,1,-3,-16,-3
COc1ccc(S(=O)(=O)N(C)C[C@@H]2Oc3ccc(NS(C)(=O)=O)cc3CC(=O)N([C@@H](C)CO)C[C@H]2C)cc1,·,0,·,·,·
O=C1NC(=S)N(c2ccccc2)C(=O)/C1=C/c1ccco1,11*,9,·,-4,-2
COc1ccc(NC(=O)Nc2ccc3c(c2)C(=O)N([C@H](C)CO)C[C@H](C)[C@@H](CN(C)S(=O)(=O)c2cn(C)cn2)OCCCC[C@H](C)O3)cc1,·,-2,·,·,·
CCOC(=O)c1cc2c(=O)n3ccccc3nc2n(CC2CCCO2)c1=NC(=O)/C=C/c1ccccc1 (stereo not given),0,·,-4,26,+
CCOC(=O)c1oc2nc(C(C)C)c3c(c2c1N)CCC3,2,6,8,18,124*
O=C(C(=O)N1CCOCC1)c1cn(Cc2ccc(F)cc2)c2ccccc12,-1,2,-4,32*,-4
Cc1c(OC(C)C(=O)O)ccc2c3c(c(=O)oc12)CCCC3 (stereo not given),-4,1,2,3,173*
COc1ccc(C2=CC3=C(Br)C(=O)C(C)(OC(=O)C4CCCC4)C(=O)C3=CO2)cc1 (stereo not given),11*,0,·,17,-1
Cc1cc(C)n(N=Cc2ccccc2)c(=O)c1C#N,·,·,4,·,·
Cc1ccc(N/N=C/c2c(C)c(C#N)c(=O)n(C)c2O)cc1C,-1,0,9,32*,-3
C[C@H](CO)N1C[C@H](C)[C@H](CN(C)C(=O)C2CCCCC2)Oc2ncc(-c3ccccc3)cc2C1=O,·,0,·,·,·
Cn1c(-c2ccccc2)c(/C=N/NC(=O)c2ccc(O)cc2)c2ccccc21,-7,0,·,52*,3
Nc1c(C(=O)OCC2CCCO2)c2nc3ccccc3nc2n1C1CCCCC1 (stereo not given),-2,-1,1,8,14
COc1ccc(-c2nnc(Nc3nc4c(OC)cccc4s3)o2)cc1,-3,0,15,63*,10
SMILES,FadD28 FP inh,Mtb BioA inh,Mtb hypoxia inh,GDH-TPI inh,FBA Mtb inh
O=C(CC(=O)c1ccccc1O)c1cccc(F)c1,0,·,·,11,4
CON=C(c1ccccc1)c1cccnc1,·,·,-2,·,·
O=C(NNC(=S)Nc1ccccc1Cl)c1ccncc1,-1,-1,-6,34*,-3
Nc1nc(SCC(=O)N2N=C3/C(=C\c4ccco4)CCCC3C2c2ccco2)n[nH]1 (stereo not given),-2,·,-1,33*,-1
O=C(NN=Cc1ccncc1)c1ccc2c(c1)OCO2,·,·,10,·,·
CCOC(=O)C1CCCN(c2ccc([N+](=O)[O-])c3nonc23)C1 (stereo not given),47*,·,9,12,-8
COc1cc(/C=C/C(=O)OC(C)C(=O)Nc2c(C)n(C)n(-c3ccccc3)c2=O)ccc1OCC#N (stereo not given),-2,0,10,15,10
CCCc1cc(=O)oc2c(C)c(OCC(=O)N3C[C@H]4C[C@@H](C3)c3cccc(=O)n3C4)ccc12,1,0,·,21,9
CCOC(=O)c1sc(/N=C/N(C)C)nc1C,-5,-1,·,31*,-2
COc1cc(/C=C2/SC(=S)N(Cc3ccccc3)C2=O)cc(Cl)c1O,-1,-2,·,4,-5
Cc1ccc(-c2c(C#N)c(N)n3c(nc4ccccc43)c2C#N)cc1,-1,·,·,12,119*
CC1=C([N+](=O)[O-])C(c2ccccc2)C2=C(N1)c1ccccc1C2=O (stereo not given),4,13,-13,8,3
Cc1cccc(NC(=O)CN(C)S(=O)(=O)c2cnc[nH]2)c1,-3,3,14,0,1
C[C@@H]1CCCCO[C@@H](CN(C)S(=O)(=O)c2cn(C)cn2)[C@H](C)CN([C@H](C)CO)C(=O)c2cc(NS(=O)(=O)c3ccccc3)ccc2O1,·,1,·,·,·
O=C(N/N=C/c1c(O)n(Cc2ccc(F)cc2)c(=O)[nH]c1=O)c1ccccc1O,19*,-1,5,51*,12
O=C(C[C@H]1CC[C@H]2[C@@H](COC[C@H](O)CN2C(=O)Nc2cc(Cl)cc(Cl)c2)O1)N1CCCCC1,·,0,·,·,·
Cc1c(O)ccc(C(Cc2ccc3ccccc3n2)=NO)c1O,·,·,1,·,·
Cc1ccc(-c2cnc3c(c2)C(=O)N([C@@H](C)CO)C[C@@H](C)[C@@H](CN(C)C(=O)CN(C)C)O3)cc1,·,3,·,·,·
O=c1[nH]c(/C=C/c2ccc([N+](=O)[O-])cc2)c([N+](=O)[O-])c(=O)[nH]1,-1,-2,7,31*,0
CSc1ccc(/C=N/n2c(C)cc(C)cc2=O)cc1,-2,1,·,33*,0
O=C(CN1C(=O)/C(=C/c2ccco2)SC1=S)Nc1ccc(C(=O)O)c(O)c1,23*,3,3,17,-3
COc1ccccc1Oc1c(C)oc2c(CN3CCN(CCO)CC3)c(O)ccc2c1=O,·,2,5,·,·
COc1cc(/C=C(\C#N)c2nc3ccc(C)cc3[nH]2)cc([N+](=O)[O-])c1O,30*,·,·,17,-19
C=CCOc1ccc(C=NNc2ccc(S(=O)(=O)Nc3ccccc3C(=O)O)cc2[N+](=O)[O-])cc1OC,32*,7,12,10,1
